Assays:
Assay type in all cases: functional
Plasmodium falciparum [1] = experiment: GSK_TCMDC: Inhibition of Plasmodium falciparum 3D7 in whole red blood cells, using parasite LDH activity as an index of growth. Test compounds present at 2uM
Plasmodium falciparum [2] = experiment: GSK_TCMDC: Inhibition of Plasmodium falciparum Dd2 in whole red blood cells, using parasite LDH activity as an index of growth. Test compounds present at 2uM
HepG2 = experiment: GSK_TCMDC: Percent inhibition of human HepG2 cell line. Test compounds present at 10uM.

SMILES | Inhibition (Plasmodium falciparum [1]) | Inhibition (Plasmodium falciparum [2]) | Inhibition (HepG2)
O=C(Nc1cccc(C(F)(F)F)c1)c1ccc(S(=O)(=O)NCC2CCCN(CC3CCCCC3)C2)cc1.O=C(O)C(F)(F)F (stereo not given) | 95% | 9% | 26%
Fc1ccc2[nH]c(-c3ccc(-c4ccc(CNCC5CCCO5)cc4)cc3)nc2c1.O=C(O)C(F)(F)F (stereo not given) | 100% | 100% | 26%
O=C(Nc1ccc(Cn2ncc(N3CCCNCC3)c(Cl)c2=O)cc1)Nc1ccc(F)cc1[N+](=O)[O-] | 90% | 0% | 11%
c1cncc(-c2cc(N3CCc4ccccc4C3)nc(-c3ccncc3)n2)c1 | 100% | 100% | 56%
Nc1cccc(CNCc2ccc(-c3cccc(-c4nc5ccccc5[nH]4)c3)cc2)c1.O=C(O)C(F)(F)F | 100% | 78% | 12%
COc1cccc(C2(c3cccc(OC)c3)N=C(N)N(CCCc3ccccc3)C2=O)c1.O=CO | 98% | 93% | 3%
Cc1ccc2[nH]c(-c3ccccc3Nc3ccnc4cc(-c5nccs5)ccc34)nc2c1.Cl | 100% | 100% | 40%
CCCN(Cc1ccc(C)cc1)Cc1cc(=O)c2cc(Cl)ccc2[nH]1 | 86% | 91% | 51%
Cl.O=c1cc(NCCCNCc2cc3c(Cl)cc(Cl)cc3[nH]2)[nH]c2ccccc12 | 100% | 0% | 0%
COC(=O)c1ccc(N2CCN(CCCCNC(=O)c3ccc(NC(=O)c4ccc(Cl)cc4)cc3)CC2)c(OC)c1 | 82% | 1% | 11%
Cc1nc(N)nc(N)c1Oc1cccc(Cl)c1.O=S(=O)(O)O | 94% | 0% | 49%
Cc1cc(N[C@@H](CC(C)C)C(=O)NCCc2ccccc2)nc(Nc2ccccc2)n1.O=C(O)C(F)(F)F | 100% | 38% | 1%
Br.C=CCc1cc(Br)ccc1OCCCON1C(N)=NC(N)=NC1(C)C | 95% | 97% | 61%
O=S(=O)(c1ccc(OC(F)(F)F)cc1)C1CC2CCC(C1)N2S(=O)(=O)c1ccc(Cl)c(C(F)(F)F)c1 (stereo not given) | 100% | 95% | 1%
O=C(Nc1cc(Cl)ccc1-n1cncn1)C1(c2ccccc2)CC1 | 98% | 91% | 3%
O=C(NCc1ccc(Cl)c(Cl)c1)c1ccc(-c2nc3cc(F)c(F)cc3[nH]2)cc1 | 81% | 12% | 0%
Cc1cc(O)c(CNC2CCCCC2)cc1C.Cl | 95% | 95% | 6%
COc1ccc(C(=O)N2CCC3(CC2)C(=O)N(CC(=O)NC2CCCCC2)CN3c2ccccc2)c(OC)c1 | 100% | 99% | 4%
O=C(N[C@@H](Cc1ccccc1)C(=O)NC1CCCc2ccccc21)c1ccc(O)c(-c2cccc(C(F)(F)F)c2)c1 (stereo not given in full) | 91% | 41% | 0%
CCN(CC)c1ccc(NC(=S)NC2CCN(CCCCCNC(=O)/C=C/c3ccc(Cl)c(Cl)c3)CC2)cc1 | 100% | 58% | 16%
O=C(Nc1cccc(CN2CCCN(Cc3ccc(F)cc3)CC2)c1)c1cc2ccccc2s1.O=C(O)C(F)(F)F | 91% | 36% | 29%
Oc1cc(Nc2ccnc3cc(I)ccc23)c(F)cc1Cl | 92% | 77% | 0%
COc1ccc(CNCc2ccc(-c3cccc(-c4nc5cc(F)ccc5[nH]4)c3)cc2)cc1.O=C(O)C(F)(F)F | 100% | 94% | 33%
CS(=O)(=O)Cc1ccc(Nc2nccc(N3CCCc4cc(NC(=O)Nc5cccc(C(F)(F)F)c5)ccc43)n2)cc1 | 100% | 99% | 46%
Cc1cccc2nc(-c3cccc(-c4cccc(NC(=O)c5cnccc5C(F)(F)F)c4)c3)[nH]c12 | 98% | 47% | 7%
CC1(C)CCC(C)(C)c2c1ccc(C1CCN(CCCCNC(=O)c3ccc(-c4ccc(C#N)cc4)cc3)CC1)c2OCC(N)=O | 100% | 100% | 99%
FC(F)(F)c1cccc(CNCCCCCNCc2ccc(Cl)cc2)c1 | 91% | 15% | 13%
COc1ccc(C2=[N+]([O-])c3ccccc3C2=O)cc1 | 93% | 61% | 2%
COc1cccc(C2CCN(CCN3CCC(NC(=O)c4ccc(-c5ccc(C(F)(F)F)cc5)cc4)CC3)CC2)c1 | 99% | 99% | 46%
Cc1cc(Nc2ccccc2)nc(Nc2ccccc2)n1 | 96% | 74% | 0%
